# Data taken from PubChem BioAssay (NCATS).
# Calls of active or inactive are those of the source. The call rests on the fitted dose curve; in most records, active means well fitted inhibition curve with a large enough effect; inconclusive means small, poorly fitted or top-dose-only effect; inactive means flat fitted curve, though single readings scatter. Where a SMILES comes first, the peptide text is derived from it. [ ]: non-standard residue; d: D form. Hyp = O=C(O)[CH]1C[CH](O)CN1; Phe(ol) = N[CH](CO)Cc1ccccc1; Iva = CC[C](C)(N)C(=O)O; Aib = CC(C)(N)C(=O)O
# Molecular target: Luciferin 4-monooxygenase (Photinus pyralis) (UniProt P08659)
# Experiment: Primary firefly luciferase (FLuc) qHTS assay for identification of artifact compounds. (AID 1845220); further: nearly all actives have a fitted effect of over 60% in size
# Conditions: purified firefly luciferase, luminescence, 5 min; series mostly up to 54.1 µM; activity change, negative = inhibition: at the top concentration
# Excerpt: PI: Alexander Tropsha Ph.D.
# UNC Eshelman School of Pharmacy
# University of North Carolina, Chapel Hill, North Carolina
# Hits from high-throughput screening (HTS) of chemical libraries are often false positives due to their interference with the assay detection technology. In response to this problem, we generated the largest publicly available library of chemical liabilities and developed a free webtool to predict HTS artifacts, both of which are described herein. More specifically, we generated, curated, and integrated HTS datasets for thiol reactivity, redox activity, and luciferase (firefly and nano) activity. Using these curated datasets, we developed and validated several Quantitative Structure-Interference Relationship (QSIR) models to predict nuisance behavior. […] These models were employed for virtual profiling of the National Center for Advancing Translational Science's (NCATS) in-house library, and 256 compounds for each assay were selected for the experimental validation of nuisance behavior. The BA for these external predictions ranged from 58 to 78% for compounds within the applicability domains of the models. […] The models developed in this study, along with aggregation models previously developed by our group (SCAM Detective) were implemented in "Liability Predictor," an online tool which may be used as part of chemical library design or for triaging HTS hits. Both the models and the curated datasets are publicly available at https://liability.mml.unc.edu/.
# SEQUENCE No. (e.g., 1, 2, 3, etc.); […] (e.g., Cells, Incubation, Reagent, etc.); VALUE; DESCRIPTION.
# 1; Reagent; 3 uL; Luciferase substrate mixture.
# 2; Compounds and control; 16 nL; Kalypsis pin tool (Wako USA) equipped with a 1536-well pin head.
# 4; Reagent; 1 uL; Luciferase enzyme.
# 6; Detection; Luminescence, ViewLux microplate reader.
# NOTES (numbers refer to Sequence numbers above)
# 1. 3 uL of luciferase substrate mixture containing D-luciferin and ATP (final concentrations of 10 uM and 10 uM, respectively) in assay buffer (10 mM Mg-acetate, 0.01% Tween-20, 0.05% bovine serum albumin, 50 mM Tris acetate, pH 7.6) was dispensed into all wells of a 1536-well assay plate (solid-bottom white plate; Greiner Bio One, Monroe, NC).
# 2. A Wako Pin-tool (Wako Automation, Richmond, VA) was used to transfer 16 nL of compounds (consisting of 7-plates in qHTS format, final concentration range 18.3 nM to 114 uM) or control PTC124 (final concentration range 1.22 nM to 40 uM).
# 3. 15 min. incubation at room temperature protected from light.
# 4. 1 uL of luciferase enzyme (final concentration 10 nM, Photinus pyralis luciferase) or buffer was dispensed for a final assay volume of 4 uL.
# 5. Plates were centrifuged (121xg, 15 seconds) and incubated for 5 minutes.
# 6. Samples were read for luminescence on a ViewLux CCD imager (PerkinElmer). Data were normalized to no-enzyme (0% activity) and no-inhibitor (DMSO; 100%) controls and the resulting percent inhibition data were fitted to a 4-parameter Hill equation using NCATS in-house software.
Structure (SMILES),outcome,"activity change, negative = inhibition"
COc1ccccc1N1CCN(c2ncnc3n[nH]c(Br)c23)CC1,inactive,–
C=C1CC[C@@H]2[C@](C)(CO)[C@H](O)CC[C@@]2(C)[C@@H]1C/C=C1/C(=O)OCC1O (stereo not given in full),inactive,–
C[C@@H]1O[C@@H](O[C@H]2[C@@H]3C=CO[C@@H](O[C@@H]4O[C@H](CO)[C@@H](O)[C@H](O)[C@H]4O)[C@@H]3[C@@]3(CO)O[C@@H]23)[C@H](O)[C@H](OC(=O)/C=C/c2ccccc2)[C@H]1O,–,-3.77% [at 25.7 µM] (inactive)
COC1CCN(C(=O)c2cc(Cc3n[nH]c(=O)c4ccccc34)ccc2F)CC1,–,-14.4% (inactive)
C/C=C(\C)C(=O)O[C@@H]1[C@@H](C)[C@]2(O)[C@@H]3C=C(C)C(=O)[C@H]3CC(CO)=C[C@H]2C2C(C)(C)[C@@]21OC(=O)C(C)CC (stereo not given in full),–,-10.2% [at 25.7 µM] (inactive)
Cc1ccnc(NC(=O)C(C)c2cccc(C(=O)c3ccccc3)c2)c1 (stereo not given),inactive,–
CCC(C)(NC(=O)C(CCC(N)=O)NC(=O)C1CC(O)CN1C(=O)C(C)(C)NC(=O)C(C)(C)NC(=O)C(CC(C)C)NC(=O)CNC(=O)C(NC(=O)C(C)(C)NC(=O)C(C)(C)NC(=O)C(C)(C)NC(=O)C(Cc1ccccc1)NC(C)=O)C(C)C)C(=O)N1CC(O)CC1C(=O)NC(C)(C)C(=O)NC(CO)Cc1ccccc1 (stereo not given) (Ac-F[Aib][Aib][Aib]VGL[Aib][Aib][Hyp]Q[Iva][Hyp][Aib][Phe(ol)]; configuration not given here),–,-5.79% [at 11.6 µM] (inactive)
CCOc1cc(C(C)(C)C)ccc1C1=NC(C)(c2ccc(Cl)cc2)C(C)(c2ccc(Cl)cc2)N1C(=O)N1CCN(CCCS(C)(=O)=O)CC1 (stereo not given),–,-17.8% (inactive)
N#C/C(=C1\Nc2ccccc2S1)c1ccnc(NCCc2cccnc2)n1,–,2.62% (inactive)
Cc1cc(F)ccc1-c1nc(NCCN=C(N)NC#N)nc2c1ccc(=O)n2-c1c(F)cccc1F,–,-7.95% (inactive)
C=C1C(=O)O[C@@H]2/C=C(\CO)CC/C=C(/C=O)C[C@@H](O)[C@@H]12,inactive,–
CC(=O)O[C@@H]1C[C@]2(C)[C@@]3(CCC4[C@@]5(C)CC[C@H](O[C@@H]6O[C@H](C(=O)O)[C@@H](O)[C@H](OC7OC(CO)C(O)C(O)[C@H]7O[C@@H]7O[C@@H](C)[C@H](O)[C@@H](O)[C@H]7O[C@@H]7OC[C@](O)(CO)[C@H]7O)[C@H]6OC6OC(CO)C(O)C(O)C6O)C(C)(C)C5CC[C@]42C)OC[C@@]12CCC(C)(C)CC23 (stereo not given in full),–,-3.18% [at 11.6 µM] (inactive)
O=C(Nc1ccc(-c2ccnc(Nc3ccc(N4CCOCC4)cc3)n2)cc1)C1CCCN1 (stereo not given),–,-28.3% (inactive)
COc1cc(N2CCC(N3CCN(C)CC3)CC2)ccc1Nc1ncc(Cl)c(Nc2ccccc2P(C)(C)=O)n1,–,2.23% (inactive)
CCCc1cc(C)n(C)c(=O)c1CN(C)C(=O)c1cc(-c2ccc(N3CCN(C(C)C)CC3)nc2)cc2c1cnn2C(C)C,–,-1.37% (inactive)
CC(=O)OC1CC(C)C2(CCC3(CC(=O)OC3O)O2)C2(C)CCCC(C)(C)C12 (stereo not given),–,2.68% [at 25.7 µM] (inactive)
COc1cccc(CN(C(=O)CC(C)(C)C)[C@H]2C[C@H](C(=O)N3CCNCC3)N(Cc3ccc4c(c3)OCO4)C2)c1,inactive,–
Cc1nc(Nc2cnn(C3CCNCC3)c2)nc2c1N(C)C(=O)c1cc3ccccc3cc1N2C,inactive,–
CC(C)NC(=O)COc1cccc(-c2nc(Nc3ccc4[nH]ncc4c3)c3ccccc3n2)c1,–,-0.471% (inactive)
COc1ccccc1S(=O)(=O)Nc1ccc2c(c1)CN(C)C(=O)N2,inactive,–

Structure (SMILES),outcome,"activity change, negative = inhibition"
COc1cc(N2CCOCC2)ccc1NC(=O)c1csc(-c2cccnc2)n1,–,1.1% (inactive)
CCOc1ccc(-n2c(C(C)N(Cc3cccnc3)C(=O)Cc3ccc(F)c(C(F)(F)F)c3)nc3ncccc3c2=O)cc1 (stereo not given),–,2.73% (inactive)
C=C1C(=O)OC2/C=C(\CO)CC/C=C(\C=O)C(OC)C(OC(=O)C(C)CC)C12 (stereo not given),–,2.69% [at 25.7 µM] (inactive)
CCOC(=O)c1cnc2ccc(-c3cncc(NS(=O)(=O)c4ccccc4)c3)cn12,–,1.77% (inactive)
CCc1c(Cl)c(O)c(Cl)c(O)c1C(=O)O[C@H]1[C@H](O)[C@H](OC)[C@H](OC/C2=C\C=C\C[C@H](O)/C(C)=C\[C@H](CC)[C@@H](O[C@@H]3OC(C)(C)[C@@H](OC(=O)C(C)C)[C@H](O)[C@@H]3O)/C(C)=C/C(C)=C/C[C@@H]([C@@H](C)O)OC2=O)O[C@@H]1C,–,-4.29% [at 25.7 µM] (inactive)
Cc1nc(-c2cn3c(n2)-c2ccc(-c4cnn(C(C)(C)C(N)=O)c4)cc2OCC3)n(C(C)C)n1,–,0.296% (inactive)
COc1ccc2c(NC(=O)Nc3cccc(C(F)(F)F)n3)ccnc2c1,–,1.87% (inactive)
CC(O)C(C)n1ncn(-c2ccc(N3CCN(c4ccc(OCC5COC(Cn6cncn6)(c6ccc(Cl)cc6Cl)O5)cc4)CC3)cc2)c1=O (stereo not given),inactive,–
CC(O)(C(=O)C1CC1(CO)COC1OC(CO)C(O)C(O)C1O)C1C(O)CC2C3CC=C4CC(O)CC(O)C4(C)C3C(O)CC21C (stereo not given),inactive [at 25.7 µM],–
Cc1cc2sc(NC(=O)Cc3ccccc3)nc2cc1Cl,–,-14.7% (inactive)
COCCN(C(=O)c1cc(OC)c(OC)c(OC)c1)c1nc(-c2ccccc2)cs1,inactive,–
Cc1ccc(-c2ncc[nH]2)cc1NC(=O)c1ccc(OCc2ccccn2)cc1,–,-2.86% (inactive)
FC(F)(F)c1ccccc1-c1cc(C(F)(F)F)c2nc(C3=NOC4(CCCCC4)C3)[nH]c2c1,–,-10.4% (inactive)
O=C(CSc1nc2ccccc2c(=O)n1-c1ccccc1)Nc1ccc2c(c1)CCC2,inactive,–
O=C(NCCCc1ccccc1)C1CCC(CNS(=O)(=O)c2cccc3nsnc23)CC1 (stereo not given),inactive,–
O=C(O)c1cc(N(Cc2ccc(C3CCCCC3)cc2)C(=O)c2ccc(Oc3ccccc3)cc2)ccc1O,inactive,–
C=C(C)C1CCC2(C(=O)O)CCC3(C)C(CCC4C5(C)C(C=O)C(O)C(C)(C)C5CCC43C)C12 (stereo not given),–,2.04% [at 25.7 µM] (inactive)
CC(=O)OC/C(=C/C(=O)O)CC[C@@H]1C(C=O)=CC[C@@H]2C(C)(C)CCC[C@@]12C,–,-3.81% (inactive)
Cc1cn(CCN2CCN(c3ccccc3-c3cc(C#N)cc(C(=O)NCCCN4CCCC4)c3)CC2)c2ccccc12,inactive,–
COc1cc(Br)c(S(=O)(=O)Nc2ccc(Cl)c(O[C@@H]3CCN(C)C3)c2)cc1OC,–,-6.98% (inactive)
